CYP2C9 inh: blockers of cytochrome P450 2C9 activity – biochemical, luminescence, ADME assay, primary screen; CYP2C9 Supersomes, luciferin-H conversion; inhibition, % at 5 µM; 96,000 compounds, 20% hits; AID 777, 2007;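 active means blocking of liver enzyme CYP2C9 beyond about 50% at 5 µM, limit read from the data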
CYP2C19 act: human CYP2C19 activators, primary screen, biochemical, luminescence. recombinant CYP2C19, luciferin-H EGE luminescence; stronger effect = higher value; 0 = fully inhibited enzyme, 1 = untreated enzyme. activation factor at 5 µM. 96,000 tested, under 10 active;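 active means activation factor of at least 2 at 5 µM in the primary screen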;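 further: 0 = wells with 2.5 mM tranylcypromine and 1 = vehicle-only wells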
Target sequence (P33261 whole entry, looked up): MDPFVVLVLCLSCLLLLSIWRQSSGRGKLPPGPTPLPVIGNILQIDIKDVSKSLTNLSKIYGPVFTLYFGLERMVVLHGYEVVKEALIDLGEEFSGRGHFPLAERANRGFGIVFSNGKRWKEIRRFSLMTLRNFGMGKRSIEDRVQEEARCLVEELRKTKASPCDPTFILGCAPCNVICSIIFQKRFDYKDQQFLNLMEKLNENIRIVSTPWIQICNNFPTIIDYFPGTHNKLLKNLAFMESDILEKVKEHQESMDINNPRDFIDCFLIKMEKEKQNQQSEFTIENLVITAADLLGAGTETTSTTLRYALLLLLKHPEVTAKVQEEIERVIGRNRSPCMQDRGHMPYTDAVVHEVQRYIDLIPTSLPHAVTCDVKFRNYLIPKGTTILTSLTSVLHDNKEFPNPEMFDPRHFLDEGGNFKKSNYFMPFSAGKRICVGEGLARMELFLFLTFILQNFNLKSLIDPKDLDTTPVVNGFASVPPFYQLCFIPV
CYP2C19 inhib: blockers of cytochrome P450 2C19 activity – biochemical, luminescence, ADME assay, primary screen; P33261; CYP2C19 Supersomes, luciferin-H EGE luminescence, 30 min; inhibition, % at 5 µM; 96,000 compounds, 21% hits; AID 778, 2007;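 active means CYP2C19 inhibition above a set limit at 5 µM in the primary screen, cut at about 50% in these data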;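 further: plate controls were negative control wells for no effect and 2.5 mM tranylcypromine positive control for full effect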
Measles CPE: compounds protecting cells from measles virus cytopathic effect, primary screen, measles RdRp inhibitor project, single point, MLSMR library, absorbance | protection (pct of control), % at 4 µM | 140,000 compounds, 1.5% hits | Measles virus-infected cells, CPE protection; in the data active means protection mostly above about 24%, no sharp cut-off; inactive means mostly below about 26%
CYP2C9 act: human CYP2C9 activators, primary screen, biochemical, luminescence | Cytochrome P450 2C9 (Homo sapiens), P11712 | recombinant CYP2C9, luciferin-H conversion; stronger effect = higher value; factor 1 = untreated enzyme, 0 = blocked | activation factor at 5 µM | 96,000 compounds, 1.4% hits;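 active means activation factor of 2 or more for CYP2C9 at a 5 µM dose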;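 further: 0 = sulfaphenazole-blocked wells and 1 = vehicle-only wells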
Starred values were filed as active, the others as inactive; x = no result shown. Compounds with a hit are over-represented: about 22% of the library has one in this group of screens.

SMILES | CYP2C9 inh | CYP2C19 act | CYP2C19 inhib | Measles CPE | CYP2C9 act
FC(F)(F)c1cc(-c2ccccc2)nc(NCc2cccnc2)n1 | 73* | 0.1 | 93* | 1 | 0.3
Cc1cc(C)c(C#N)c(SCC(O)CS(=O)(=O)Cc2ccccc2)n1 (centres undefined) | 72* | 0 | 97* | 5 | 0.3
Cc1cccc(NC(=O)CN(C)S(=O)(=O)c2cnc[nH]2)c1 | 93* | 0.1 | 90* | 5 | 0.1
CCn1c(SCC(=O)Nc2ccc3c(c2)c2ccccc2n3CC)nnc1-c1cnccn1 | -44 | 0.5 | 53* | 5 | 1.4
COc1ccc(CCCC(=O)Nc2ccc(F)cc2)cc1 | x | x | x | 6 | x
COC(=O)CN1C(=O)C(O)(CC(=O)c2ccccc2)c2ccccc21 (centres undefined) | 13 | 0.5 | 51* | 7 | 0.9
O=C1CCC/C(=N\NC(=O)c2ccc(NS(=O)(=O)c3ccc(Br)cc3)cc2)C1 | x | x | x | 3 | x
Cc1ccc(S(=O)(=O)Cc2ccc(C(=O)OCc3ccccc3)cc2)cc1 | 23 | 0.9 | 12 | 18* | 0.8
COc1ccc(N2CCN(C(=S)Nc3cc(C)cc(C)c3)CC2)cc1 | -3 | 0.9 | 11 | 7 | 1
O=C(NCCCn1ccnc1)c1noc2c1CCc1ccccc1-2 | 50* | 0.2 | 83* | 27 | 0.5
CCOC(=O)c1ccccc1NC(=O)CN(c1ccccc1)S(=O)(=O)N(C)C | 94* | 0.1 | 86* | 5 | 0.1
Cc1occc1C(=O)NCc1ccc2c(c1)OCO2 | 26 | 0.1 | 88* | 7 | 0.7
O=C(Cn1c(CN2CCCCC2)nc2ccccc2c1=O)NC1CCCCC1 | x | x | x | 9 | x
CC(C)(C)c1nnc(SCC(=O)c2ccccc2)n(N)c1=O | x | x | x | 5 | x
CC1CN(S(=O)(=O)c2cccc(C(=O)Nc3ccc4c(c3)CCC4)c2)CC(C)O1 (centres undefined) | x | x | x | 6 | x
CCOC(=O)c1cn(-c2ccccc2)nc1-c1ccncc1 | 82* | 0.1 | 91* | 17 | 0.2
CC(C)CCN(C)C1CCN(C(=O)Nc2c(F)cccc2F)CC1 | 3 | 1 | 2 | 6 | 1
Cn1c(=NCC(O)COc2ccccc2)sc2ccccc21 (centres undefined) | 44 | 0 | 95* | 8 | 0.6
CC(NC(=O)NC1CCCCC1)C(c1cccs1)N1CCN(Cc2ccccc2)CC1 (centres undefined) | 54* | 0.6 | 39 | 9 | 0.5
O=C(CSc1nc2ccccc2c(=O)n1-c1ccccc1)NCc1ccc2c(c1)OCO2 | 18 | 0.8 | 19 | 8 | 0.8
CC1=C(C#N)C(=O)OC(C)(C)C1 | -18 | 1.1 | -14 | 9 | 1.2
COc1cc(/C=C/C(=O)Nc2ccc(N3CCCCC3)c(S(=O)(=O)Nc3ccccc3Cl)c2)cc(OC)c1OC | x | x | x | 20 | x
CCOc1c(Br)cc(CNCc2cccs2)cc1OC | x | x | x | 5 | x
COc1ccc2nc(Nc3nc4cc5c(cc4s3)OCO5)sc2c1 | x | x | x | 6 | x
CC1(C)Cc2c(c(-c3ccccc3Cl)[nH]c(=O)c2C#N)CO1 | 4 | 0.1 | 92* | 28* | 1
SMILES | CYP2C9 inh | CYP2C19 act | CYP2C19 inhib | Measles CPE | CYP2C9 act
Cc1cc(C(C)(C)C)oc1C(=O)N(CC(=O)NC1CCCC1)Cc1ccccc1Cl | 54* | 0.7 | 35 | 15 | 0.5
CC(=O)Nc1ccccc1-c1nnc(SCc2ccccc2Cl)[nH]c1=O | 99* | 0.9 | 6 | 4 | 0
CCc1nc(SCC(=O)Nc2ccnc3ccccc23)n[nH]1 | 19 | 1 | 2 | 5 | 0.8
O=C(N/N=C/c1ccccc1)c1ccc(N2CCOCC2)c([N+](=O)[O-])c1 | x | x | x | 20* | x
O=C(Cn1c(=O)n(Cc2ccco2)c(=O)c2c3c(sc21)CCCC3)Nc1ccccc1 | 80* | 0.3 | 72* | 18 | 0.2
COc1ccc(C(=O)CSC2=C(C#N)C3(CCCCC3)C(C#N)=C(N)N2)cc1 | 98* | 0 | 100* | 9 | 0
O=[N+]([O-])c1cc(-c2nnc(Nc3ccccc3)c3ccccc23)ccc1N1CCOCC1 | x | x | x | 6 | x
CC(C)c1nn2c(=O)cc(O)nc2s1 | x | x | x | 26 | x
CCOc1cc(/C=C2\CCCC(C(=O)C(F)(F)F)=C2O)ccc1O | x | x | x | 8 | x
COCCCNC(=O)C1CCCN(S(=O)(=O)c2ccc(C)cc2)C1 (centres undefined) | x | x | x | 9 | x
COc1cccc(N2CCN(c3ccc(S(=O)(=O)N4CCCC4)cc3)CC2)c1 | 1 | 0.6 | 41 | 19 | 1
O=C(C1CCCCC1)N1CCCc2ccccc21 | 45 | 0.3 | 67* | 1 | 0.6
CC(C)(C)NC(=O)CSC(=Nc1cccc(F)c1)NC#N | 32 | 0.9 | 6 | 1 | 0.7
CCCCCCNCc1ccc(Br)cc1 | 1 | 0.2 | 75* | 18 | 1
CCCSC1=C(C#N)C(c2ccccc2OCC)CC(=O)N1 (centres undefined) | 23 | 0.5 | 47 | 13 | 0.8
CCN(CC)S(=O)(=O)c1ccc(S(=O)(=O)Nc2cc3c(cc2C(C)=O)OCO3)cc1 | 97* | 0.5 | 52* | 9 | 0
O=C(Cn1nc(C(F)(F)F)cc1C1CC1)NCc1ccccc1F | x | x | x | 7 | x
Cc1ccc(C(N)=O)cc1S(=O)(=O)Nc1cccc(C)c1C | 35 | 0 | 99* | 19 | 0.7
Cn1c(SCC(=O)c2ccc3c(c2)OCO3)nnc1C1COc2ccccc2O1 (centres undefined) | 44 | 1.1 | -8 | 16 | 0.6
Cn1nnnc1Sc1ncnc2scc(-c3ccccc3)c12 | 66* | 0.5 | 46 | 23 | 0.3
O=[N+]([O-])c1ccc(N2CCN(S(=O)(=O)c3ccccc3)CC2)cc1NCCN1CCOCC1 | 70* | 0.5 | 55* | 13 | 0.3
NC(=O)N/N=C/c1ccccc1OCC(=O)NCc1ccccc1 | x | x | x | 4 | x
COc1ccc(Nc2nc(C(=O)NCCCN3CCOCC3)cs2)cc1 | 33 | 0.7 | 27 | 5 | 0.7
CCOC(=O)C1CCN(CC(=O)Nc2c(C(=O)OC)[nH]c3ccc(Cl)cc23)CC1 | 45 | 0.3 | 73* | 26 | 0.5
Cc1nc2ccc3nc(NC(=O)C4COc5ccccc5O4)sc3c2s1 (centres undefined) | 68* | 1 | -5 | 6 | 0.3
SMILES | CYP2C9 inh | CYP2C19 act | CYP2C19 inhib | Measles CPE | CYP2C9 act
CN1CCN(C2=C(Cl)C(=O)N(c3cccc(Cl)c3)C2=O)CC1 | 11 | 0.8 | 15 | 4 | 0.9
FC(F)(F)c1cccc(NC(=S)NCC2COc3ccccc3O2)c1 (centres undefined) | x | x | x | 19 | x
COc1ccc(NS(=O)(=O)c2cccc(N3CC(O)=C(c4ccccc4)C3=N)c2)cc1 | x | x | x | 8 | x
CCC(=O)c1ccc(OCC(=O)O)cc1 | -11 | 1.1 | -12 | 17 | 1.1
CCN(CC)C(=O)CSc1nnc(COc2ccccc2)n1CC | 14 | 0.7 | 28 | 4 | 0.9
CCOc1ccc(NC(=O)Cn2nc(-c3ccccc3Cl)n(CC)c2=S)cc1 | 68* | 0.4 | 62* | 33 | 0.3

Compound activity: PubChem, several laboratories
